Results published in PubChem BioAssay.
Active and inactive are the calls of the source. Unless noted, how the calls were made is not given here.

Assays:
[1] = A549 cell viability effects, profiling panel, calcein-AM fluorescence, 48 h, basal (AID 1162); conditions: higher = more signal; further: test concentration not given here
[2] = adipocyte viability effects, profiling panel, cell-based, 3T3-L1 adipocytes, calcein-AM fluorescence, 48 h, basal (AID 1163); conditions: 3T3-L1 adipocytes viability, higher = more signal; further: test concentration not given here
[3] = HepG2 cell viability effects, profiling panel, calcein-AM fluorescence, 48 h, basal (AID 1164); conditions: higher = more signal; further: test concentration not given here
[4] = MM1S cell viability effects, profiling panel, calcein-AM fluorescence, 48 h, basal (AID 1165); conditions: higher = more signal;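 further: viability of MM1S multiple myeloma cells under basal unstimulated conditions; test concentration not given here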
[5] = basal RPMI8226 viability, no added stimulus, profiling panel, cell-based, calcein-AM fluorescence, 48 h, PK04 Diversity Set (AID 1166); conditions: RPMI8226 myeloma viability, higher = more signal;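 further: cells grown under basal conditions without added stimulus; test concentration not given here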
[6] = basal HepG2 mitochondrial membrane potential changes, profiling panel, cell-based, JC-1 fluorescence, 24 h, 100 nL compound (AID 1167); conditions: higher = more signal; further: test concentration not given here
[7] = basal 3T3-L1 adipocyte mitochondrial potential changes, profiling panel, cell-based, JC-1 fluorescence, 3T3-L1 adipocytes, 24 h, 100 nL compound (AID 1168); conditions: JC-1 mitochondrial fluorescence, higher = more signal, called active from +8 up or from −8 down; further: test concentration not given here
[8] = basal RPMI8226 mitochondrial membrane potential changes, profiling panel, cell-based, JC-1 fluorescence, 24 h, 100 nL compound (AID 1169); conditions: RPMI8226 myeloma, JC-1 mitochondrial potential fluorescence, higher = more signal; further: test concentration not given here
[9] = basal MM1S mitochondrial membrane potential changes, profiling panel, cell-based, JC-1 fluorescence, 24 h, 100 nL compound (AID 1170); conditions: higher = more signal; further: test concentration not given here
[10] = A549 lung cancer cell viability effects, profiling panel, resazurin fluorescence, 24 h, PK04 Diversity Set (AID 1171); conditions: higher = more signal, called active from +8 up or from −8 down; further: test concentration not given here
[11] = HepG2 liver cancer cell viability effects, profiling panel, resazurin fluorescence, 24 h, PK04 Diversity Set (AID 1172); conditions: higher = more signal; further: test concentration not given here
[12] = basal S. cerevisiae growth modulation, no modifier, primary screen, OD600, strain BY4716, 24 h, basal condition (AID 1173); conditions: OD600, 24 h, higher = more signal, called active from +8 up or from −8 down
[13] = MM1S myeloma cell viability, profiling panel, resazurin fluorescence, basal, 24 h, PK04 Diversity Set (AID 1174); conditions: higher = more signal, called active from +8 up or from −8 down;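 further: MM1S multiple myeloma cell line; test concentration not given here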
[14] = biological target: Dihydroorotate dehydrogenase (quinone), mitochondrial (Plasmodium falciparum (isolate 3D7)) (UniProt Q08210); test: PfDHODH enzyme inhibitors, primary screen, biochemical, C-terminal His tag, absorbance 600 nm (AID 1175); conditions: DCIP absorbance 600 nm, higher = more signal, called active from +8 up or from −8 down;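 further: recombinant parasite enzyme with a five histidine tag at its C terminus; test concentration not given here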
[15] = P. aeruginosa biofilm formation inhibitors, primary screen, strain PAO1, LB-PBS medium, absorbance 600 nm (AID 1176); further: test concentration not given here; conditions: P. aeruginosa PAO1 growth/biofilm, A600, 12 h; higher = more signal
[16] = S. cerevisiae RM11-1a growth modifiers, primary screen, strain RM11-1a, OD600, basal, 24 h (AID 1177); conditions: OD600, 24 h, higher = more signal, called active from +8 up or from −8 down;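 further: cultures grown under basal conditions with no added stressor; test concentration not given here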
[17] = E. coli acrAB mutant growth effects, primary screen, E. coli filamentation inducers, strain DRC39, OD650, 24 h (AID 1178); conditions: higher = more signal, called active from +8 up or from −8 down;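 further: growth measured as culture turbidity by optical density at 650 nm; test concentration not given here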
[18] = E. coli acrAB mutant growth effects, primary screen, E. coli filamentation inducers, strain DRC39, OD650, 48 h (AID 1179);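 further: screen aims at cell division blockers that make cells filament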; conditions: E. coli DRC39 delta-acrAB growth, higher = more signal, called active from +8 up or from −8 down
[19] = RPMI8226 myeloma cell viability, profiling panel, resazurin fluorescence, basal, 24 h, PK04 Diversity Set (AID 1180); conditions: higher = more signal;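 further: RPMI8826 multiple myeloma cell line at 5000 cells per well; test concentration not given here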
[20] = biological target: E3 ubiquitin-protein ligase XIAP (Homo sapiens) (UniProt P98170); test: XIAP binders, primary screen, biophysical, small-molecule microarray, fluorescence 635 nm (AID 1181); conditions: small-molecule microarray binding, higher = more signal;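 further: score merges 667 nm emission and signal to noise over triplicate slides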
Chain of E3 ubiquitin-protein ligase XIAP (Homo sapiens) (P98170 whole entry, looked up): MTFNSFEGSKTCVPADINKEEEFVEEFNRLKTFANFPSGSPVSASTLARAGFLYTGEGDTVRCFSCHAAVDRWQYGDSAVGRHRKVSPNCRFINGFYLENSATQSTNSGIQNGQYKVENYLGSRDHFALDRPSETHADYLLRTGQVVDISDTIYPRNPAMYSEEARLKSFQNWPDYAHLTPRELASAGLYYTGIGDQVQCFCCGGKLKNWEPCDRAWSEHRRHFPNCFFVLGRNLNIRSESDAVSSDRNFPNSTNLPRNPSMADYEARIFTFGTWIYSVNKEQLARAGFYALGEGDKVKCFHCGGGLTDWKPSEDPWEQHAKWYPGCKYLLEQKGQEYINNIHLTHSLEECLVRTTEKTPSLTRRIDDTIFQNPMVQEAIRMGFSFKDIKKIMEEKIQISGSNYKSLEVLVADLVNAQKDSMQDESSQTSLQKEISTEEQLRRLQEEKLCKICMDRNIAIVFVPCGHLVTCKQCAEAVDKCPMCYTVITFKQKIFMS

Chain of Dihydroorotate dehydrogenase (quinone), mitochondrial (Plasmodium falciparum (isolate 3D7)) (Q08210 whole entry, looked up): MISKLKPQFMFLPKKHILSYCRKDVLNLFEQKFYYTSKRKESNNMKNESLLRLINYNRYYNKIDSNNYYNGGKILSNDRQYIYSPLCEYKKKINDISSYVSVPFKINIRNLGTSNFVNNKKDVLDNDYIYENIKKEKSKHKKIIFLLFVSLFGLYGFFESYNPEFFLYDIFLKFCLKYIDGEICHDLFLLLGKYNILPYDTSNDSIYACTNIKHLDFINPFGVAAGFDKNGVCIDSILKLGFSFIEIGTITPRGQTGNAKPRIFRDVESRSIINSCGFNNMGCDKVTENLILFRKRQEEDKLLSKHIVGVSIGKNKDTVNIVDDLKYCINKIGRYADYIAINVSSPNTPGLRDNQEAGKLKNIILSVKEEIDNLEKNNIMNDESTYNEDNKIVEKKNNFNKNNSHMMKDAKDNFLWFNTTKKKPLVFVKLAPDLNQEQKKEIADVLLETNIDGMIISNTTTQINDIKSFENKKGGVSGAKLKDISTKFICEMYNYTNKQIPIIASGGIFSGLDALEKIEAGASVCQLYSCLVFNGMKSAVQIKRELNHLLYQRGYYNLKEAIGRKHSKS

C=CC[C@@H]1C=C[C@H](ON=C(C)CCC(=O)OC[C@H]2O[C@H](C#Cc3ccccc3)C=C[C@@H]2Oc2ccc(C)cc2)[C@@H](CO)O1
z-score [1]: 0.572
z-score [2]: -0.48
z-score [3]: -0.0329
z-score [4]: 0.551
z-score [5]: -0.737
z-score [6]: -0.429
z-score [7]: -0.311 (inactive)
z-score [8]: -0.759
z-score [9]: -1.08
z-score [10]: 0.231 (inactive)
z-score [11]: -0.0055
z-score [12]: 1.09 (inactive)
z-score [13]: 0.212 (inactive)
composite z-score [14]: 0.103 (inactive)
z-score [15]: -0.242 (inactive)
z-score [16]: 1.23 (inactive)
z-score [17]: 0.911 (inactive)
z-score [18]: -1.55 (inactive)
z-score [19]: -0.177
composite z-score [20]: 0.132

COC(=O)CC=C[C@@H](C)[C@@H](C=NOC[C@H]1O[C@H](c2ccccc2)C=C[C@@H]1Oc1ccc(OC)cc1)NS(=O)(=O)c1ccc(C)cc1
z-score [1]: -1.31
z-score [2]: -0.486
z-score [3]: -0.43
z-score [4]: -1.7
z-score [5]: -1.2
z-score [6]: 0.0495
z-score [7]: -1.06 (inactive)
z-score [8]: 0.689
z-score [9]: -0.077
z-score [10]: -0.374 (inactive)
z-score [11]: -0.659
z-score [12]: 0.642 (inactive)
z-score [13]: -0.0907 (inactive)
composite z-score [14]: 0.0727 (inactive)
z-score [15]: -0.0781 (inactive)
z-score [16]: 0.0674 (inactive)
z-score [17]: -1.01 (inactive)
z-score [18]: -0.913 (inactive)
z-score [19]: -0.189
composite z-score [20]: -0.167

COC(=O)[C@H](C)NC(=O)CCC1CC(OC(=O)NCc2ccc3c(c2)OCO3)CC2(CCCC(COC(=O)NCc3cccc(C(F)(F)F)c3)O2)O1 (stereo not given in full)
z-score [1]: -0.828
z-score [2]: -0.0811
z-score [3]: -1.55
z-score [4]: -2.05
z-score [5]: 0.442
z-score [6]: -1.44
z-score [7]: -0.123 (inactive)
z-score [8]: 0.619
z-score [9]: -0.213
z-score [10]: 0.0249 (inactive)
z-score [11]: -0.443
z-score [12]: -0.817 (inactive)
z-score [13]: 0.374 (inactive)
composite z-score [14]: -0.303 (inactive)
z-score [15]: 0.484 (inactive)
z-score [16]: -0.476 (inactive)
z-score [17]: 0.298 (inactive)
z-score [18]: 0.079 (inactive)
z-score [19]: 0.459
composite z-score [20]: 0.0566
